# The supplement of paper PMC12636033
# ± gives the standard deviation of the averaged measurements. Over roughly 33,000 sequences, “E-score (rank enrichment, -0.5 to 0.5)” has its median near -0.0068; the highest 2% begin near 0.24. The sample holds the highest values, similar sequences and a random draw of the others, so the mix is not that of the screen.
# Tested on: muMax20 (Max(13-93) K31hArg/K57hArg, M65Nle)
# Assay: PBM 8-mer E-score (E-score (rank enrichment, -0.5 to 0.5)); higher = stronger preferential binding
# Protocol: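 Protein binding microarray (universal PBM chip covering all 10-mers in fixed probe flanks) with chemically synthesized human Max(13-93) bHLH-LZ analogs (not full-length Max) bearing noncanonical residues (hArg, Tha, Aib, Nle at 65) and aromatic Cys staples. Read-out per 8-mer (and its reverse complement): E-score (rank-based enrichment, -0.5 to 0.5) and Z-score of median probe intensity.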
row,Sequence,PBM 8-mer E-score
1,ACATACAC,0.165 ± 0.057
2,ATTAAATA,0.2 ± 0.025
3,ATTGTTTA,0.103 ± 0.011
4,CCCATTAA,-0.0202 ± 0.017
5,ACAGGCAT,-0.0411 ± 0.063
6,GGAGAAGA,0.084 ± 0.0044
7,ATAATCAA,0.0671 ± 0.022
8,AATGCAAG,0.0709 ± 0.08
9,CGCGTGAA,0.00405 ± 0.02
10,AAATTATT,0.2538 ± 0.0012
11,AAATGGTA,0.238 ± 0.096
12,CCATAGCA,0.0753 ± 0.09
13,CTGAGCAC,-0.0319 ± 0.049
14,TAGTAACA,0.239 ± 0.066
15,GACATGTA,0.24 ± 0.067
16,AGTTGCAG,0.0866 ± 0.039
17,ACCATATG,0.159 ± 0.02
18,ATAAATAA,0.231 ± 0.0076
19,GGTGCAAA,0.0271 ± 0.074
20,GATTATTA,0.118 ± 0.064
21,ATATCACA,0.117 ± 0.14
22,CGGCGTCC,-0.114 ± 0.047

row,Sequence,PBM 8-mer E-score
1,GATAGTAA,0.0883 ± 0.11
2,TTATAAAA,0.235 ± 0.043
3,CATTTTAC,0.188 ± 0.026
4,AATGATGT,0.0444 ± 0.087
5,TTACTAAA,0.123 ± 0.07
6,ACACATGC,0.22 ± 0.019
7,CGAGGGAG,0.0101 ± 0.048
8,GCACTTGA,-0.0604 ± 0.011
9,GATTTCAA,-0.0671 ± 0.11
10,GTGTAAAA,0.113 ± 0.016
11,GAACCCAA,-0.136 ± 0.086
12,CGCATAAC,0.153 ± 0.039
13,CATAGTAA,0.163 ± 0.055
14,GGACTGTA,0.00313 ± 0.055
15,GAGTTATA,0.173 ± 0.0073
16,ATTAATCC,0.154 ± 0.022
17,CCAATTTA,0.131 ± 0.034
18,AATAATAG,0.263 ± 0.024
19,GACACATA,0.139 ± 0.071
20,CACGTATC,0.158 ± 0.0092
21,AGTTATAT,0.244 ± 0.012
22,CCGTTTCC,0.0806 ± 0.018

row,Sequence,PBM 8-mer E-score
1,AATGCAAC,0.197 ± 0.047
2,AATTTGAA,0.149 ± 0.027
3,ATTAATCG,0.0839 ± 0.061
4,AGTGTCCC,-0.0112 ± 0.012
5,GGGGCGAA,0.0451 ± 0.035
6,GGACGGAA,-0.0931 ± 0.17
7,ACGATGCC,-0.151 ± 0.016
8,ACGTGTCA,0.278 ± 0.094
9,ATGCTCGA,0.0908 ± 0.059
10,GATCCCGA,-0.329 ± 0.0063
11,CGCGCCAG,-0.222 ± 0.12
12,AGCATGTA,0.228 ± 0.034
13,AGTAGTAA,0.151 ± 0.057
14,ATAAAGTC,0.239 ± 0.082
15,AGTGTGAA,0.254 ± 0.011
16,AACTCCTT,0.132 ± 0.07
17,AATATTTG,0.167 ± 0.11
18,AGCTAGAA,-0.0154 ± 0.041
19,ATAACTAC,0.2058 ± 0.0013
20,ATGCATGA,0.276 ± 0.055
21,AATTAACA,0.244 ± 0.008
22,AGAGAACC,-0.143 ± 0.11

row,Sequence,PBM 8-mer E-score
1,AAAAGATG,0.263 ± 0.086
2,AACGTGGG,0.184 ± 0.14
3,GATCTATA,-0.0926 ± 0.0098
4,AATAAAAA,0.266 ± 0.015
5,TATAAAGA,0.252 ± 0.053
6,AACAAAAT,0.275 ± 0.03
7,ATACGTGA,0.068 ± 0.019
8,GCTTTTTA,0.292 ± 0.084
9,ATTATAAG,0.115 ± 0.13
10,AATATTCA,0.259 ± 0.0058
11,AAAGGCCC,0.105 ± 0.034
12,ATACATTG,0.125 ± 0.013
13,ATGAATAC,0.248 ± 0.057
14,AATCACGC,0.196 ± 0.096
15,AACTCAGT,-0.0615 ± 0.032
16,GACATATC,0.135 ± 0.032
17,AACAGACG,-0.142 ± 0.096
18,ATTAACAC,0.287 ± 0.029
19,GCTTATTA,0.1783 ± 0.0012
20,CACGTGAC,0.459 ± 0.038
21,ATGTCCGC,-0.126 ± 0.088
22,CGTATCTA,-0.0745 ± 0.11

row,Sequence,PBM 8-mer E-score
1,GTATTGAA,0.209 ± 0.047
2,AATAGGTA,0.251 ± 0.073
3,GCGTGATA,0.174 ± 0.032
4,AGATGCAG,-0.0831 ± 0.013
5,CTGTTATA,0.179 ± 0.097
6,CCGTGGTA,-0.0136 ± 0.0022
7,ATGCGGGG,-0.0713 ± 0.071
8,GGGAACAA,0.144 ± 0.0098
9,GTATAACA,0.228 ± 0.019
10,AGAACTAC,0.126 ± 0.015
11,GGAGAGCC,-0.211 ± 0.032
12,AGCATTAC,-0.0675 ± 0.077
13,ATGTTTAG,0.222 ± 0.12
14,CACACGTG,0.426 ± 0.074
15,GGGGCCCC,-0.138 ± 0.039
16,ACAACCAG,0.062 ± 0.026
17,GCGCTTCA,-0.115 ± 0.063
18,GCAGGTCA,-0.191 ± 0.0023
19,TCACATGA,0.173 ± 0.029
20,GGGCCCCC,-0.386 ± 0.075
21,AATGGTAG,0.0638 ± 0.072
